About 5,200 (1.7%) of roughly 300,000 compounds were called active. Only a selection was taken, and actives are over-represented in it overall. Unmarked numbers belong to inactive results.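 Rule for the calls: active = mean replicate activation of at least 50% with a set share of replicates each reaching 50%; inconclusive = only one of those two conditions met; inactive = mean below 50% and too few replicates reaching it.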
Assay: HSF-1 response element luciferase induction – NIH3T3-HGL cells, MG132 stress, luminescence, single point, primary screen (AID 504408);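 note: 0% = median of the neutral control wells and 100% = twice that signal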
Settings: NIH3T3-HGL HSF-1 luciferase reporter, MG132, 8 h; at 9 µM; stronger effect = higher value; 100% = twice DMSO control signal

Row | Compound | activation
1 | CCN1C(=O)[C@@H]2[C@@H](c3ccc(-c4cccc(Cl)c4)cc3)N3CCC[C@@]3(C(=O)OC)[C@@H]2C1=O | 15%
2 | N#CC(=C1CCCC1)c1nc(-c2ccc(Cl)cc2)cs1 | 62.5% (active)
3 | COc1ccc(C2=NN(c3ccccc3)C(c3cccs3)C2)cc1 (stereo unspecified) | 50.9% (active)
4 | O=C(OCc1nnc(-c2ccccc2)o1)c1cc(=O)[nH]c2ccccc12 | -8.33%
5 | COc1ccccc1-c1cc(C(=O)NCCCn2ccnc2)no1 | -0.494%
6 | O=C(CCN1C(=O)c2ccccc2C1=O)Nc1cccc(F)c1 | -4.05%
7 | CCN(CC)CCn1c2c(c(SCC(=O)Nc3nc4ccccc4s3)nc1=O)CCCC2 | -7.63%
8 | Cn1c(SCC(=O)c2ccccc2)ncc(C(=O)Nc2ccc(F)cc2)c1=O | 9.37%
9 | Cc1cc(/C=N/Nc2ccc([N+](=O)[O-])cn2)c(C)n1-c1cccc(C(=O)O)c1 | 2.82%
10 | Cc1ccccc1NC(=O)c1ccccc1NS(=O)(=O)c1cccc2cccnc12 | -9.95%
11 | COc1ccc(C(=O)CCC(=O)Nc2cccnc2)c(OC)c1 | 11.9%
12 | OCCCNc1nc(-c2ccccc2)c2cc(Cl)ccc2n1 | -8.88%
13 | O=C(Nc1ccc2nc3n(c(=O)c2c1)CCCC3)c1ccc(Cl)nc1 | 3.58%
14 | Cc1cc(Br)ccc1NC(=O)CN(C)C(=O)CN1C(=O)NC2(CCCC2)C1=O | 6.32%
15 | COc1ccc(C(=O)n2nc(-c3ccc(C)cc3)nc2N)cc1OC | -1.25%
16 | O=C(CCN1C(=O)C2CCCCC2C1=O)Nc1ccc(OC(F)F)cc1 (stereo unspecified) | 20.6%
17 | O=C(Nc1ccccc1)Nc1nc2ccccc2s1 | 61.1% (active)
18 | CCOC(=O)c1cc(C(C)C)sc1NC(=O)COC(=O)c1nccnc1N | -14.3%
19 | COc1ccc(S(=O)(=O)N2CCCC2CNC(=O)C(=O)NC2CC2)cc1 (stereo unspecified) | 5.75%
20 | O=C(NCCc1c[nH]c2ccccc12)c1cc2ccccc2oc1=O | 62.1% (active)
21 | O=C(Oc1ccc(-c2nnco2)cc1)c1ccc(F)c(S(=O)(=O)N2CCOCC2)c1 | 12.4%
22 | CCc1noc(C)c1C(=O)Oc1ccc(N(C)S(=O)(=O)c2ccc(C)c(C)c2)cc1 | -16.6%
23 | O=[N+]([O-])c1ccccc1/C=C/CN1CCCC(CO)C1 (stereo unspecified) | -4.33%

Row | Compound | activation
24 | Cc1cccc(C)c1OCCN1CCOCC1 | 3.56%
25 | Cc1ccc2nc(-c3ccc(SCC(=O)Nc4cc(C)on4)nc3)[nH]c2c1 | 55.5% (active)
26 | O=C(CSC1=NS(=O)(=O)c2cc(F)ccc2N1)Nc1ccccc1F | 30%
27 | Cc1cc(N/C=C\C(=O)c2ccc(Cl)c(Cl)c2)no1 | 54.6% (active)
28 | Cc1cc(C(=O)N/N=C/c2ccc(N3CCOCC3)cc2)c(C)o1 | -5.06%
29 | COc1ccc2c(c1)CCc1c(C(=O)N3CCCC3)noc1-2 | 54.9% (active)
30 | CCOC(=O)/C=C/C(=O)OCC(=O)NC(c1ccccc1)c1ccccc1 | 177% (active)
31 | COc1ccc(NC(=O)CCC(=O)N2CCN(S(=O)(=O)c3ccc(C)cc3)CC2)c(OC)c1 | -9.72%
32 | Cc1ccc(S(=O)(=O)N(C)c2ccc(OCC(=O)OCc3ccc(C#N)cc3)cc2)cc1 | -4.36%
33 | CC(OC(=O)c1ccc(-n2cnnn2)cc1)C(=O)NCc1ccccc1 (stereo unspecified) | -14%
34 | CCOC(=O)C1=C(c2ccc(OC)cc2)C(=O)c2ccccc2C1=O | 82.9% (active)
35 | Cc1cccc(NC(=O)C2CCCN(C(=O)NCc3ccccc3)C2)c1C (stereo unspecified) | 23.5%
36 | O=C1c2cccc3cc(Br)cc(c23)C(=O)N1Nc1ccccc1 | -9.54%
37 | O=C1CCCC2=C1C(c1ccccc1)n1c(s/c(=C/c3cccc(F)c3)c1=O)=N2 (stereo unspecified) | -4.55%
38 | O=C(c1ccncc1)N1CCN(S(=O)(=O)c2cc(C(F)(F)F)cc(C(F)(F)F)c2)CC1 | 4.51%
39 | COc1ccccc1N1CCN(S(=O)(=O)c2ccc(Cl)cc2)CC1 | 4.97%
40 | CCc1ccc(C(=O)NNC(=O)C2CCN(c3ncnc4sc(C)c(C)c34)CC2)cc1 | -1.58%
41 | O=C(NCCN1CCCC(O)C1)c1cc(COc2c(F)cccc2F)on1 (stereo unspecified) | -5.99%
42 | COc1ccc(/C(C)=N/NC(=O)CCC(=O)Nc2ccc(Cl)cc2Cl)c(OC)c1 | 1.67%
43 | O=C(Nc1ccccc1)Nc1ccccc1C(=O)NCc1ccco1 | 25.4%
44 | CCN(CC(=O)Nc1cc(Cl)ccc1C)C(=O)CN1C(=O)NC2(CCCC2)C1=O | -8.94%
45 | CC(C)C(=O)Nc1cccc(NC(=O)c2ccc([N+](=O)[O-])cc2Cl)c1 | 32.5%
46 | NC(=O)C1CCN(C(=O)c2cn(-c3ccccc3)nc2-c2cccnc2)CC1 | 32.4%

From PubChem BioAssay AID504408 (Broad Institute, 2011)
